The source of these data is PubChem BioAssay (NCI).

Some test systems named below: NCI-H226 lung; NCI-H322M lung; HOP-62 NSCLC; NCI-H460 lung; NCI-H522 lung; A549/ATCC NSCLC; 786-0 renal; COLO 205 colon; HOP-92 NSCLC.
Experiment in all cases: NCI-60 one-dose screen, 48 h (100 = growth as untreated, 0 = no growth, -100 = all killed)
Common to all, as to details: 10 µM unless noted

Where “and” joins values, the source holds several entries; their conditions need not be identical. Identical values can stand only once. This is part of a sample that, as a whole, favours compounds with a hit. Of some 83,000 tested, about 20% had one in any assay.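 Each cell line was grown in a 96-well plate and treated with one concentration of compound for 48 hours. Values below 10 were considered active.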 Calls of active or inactive are those of the source.

Turning to `COc1ccc([N+](=O)[O-])cc1OC`, the growth was 101% (inactive) and 98.2% (inactive) in the assay on NCI-H226 lung; 105% (inactive) in the assay with NCI-H322M lung; 98.2% (inactive) and 109% (inactive) with HOP-62 NSCLC; 102% (inactive) and 111% (inactive) in the assay with NCI-H460 lung; 111% (inactive) and 93.7% (inactive) with NCI-H522 lung; 93% (inactive) and 92.9% (inactive) with A549/ATCC NSCLC. The growth was 104% (inactive) and 95% (inactive) in the assay with 786-0 renal; 112% (inactive) and 115% (inactive) in the assay with COLO 205 colon.
In the case of `CCOC(=O)C1=CC(=O)CC(C)(C)O1`, the growth is 114% (inactive) and 95.3% (inactive) in the assay with NCI-H226 lung; 99.2% (inactive) and 125% (inactive) with NCI-H322M lung; 109% (inactive) and 107% (inactive) with HOP-62 NSCLC; 107% (inactive) and 109% (inactive) in the assay on NCI-H460 lung; 93.5% (inactive) and 97.1% (inactive) in the assay with HOP-92 NSCLC; 79.7% (inactive) and 96.2% (inactive) with NCI-H522 lung. Also, the growth in the assay on A549/ATCC NSCLC was 119% (inactive) and 81.9% (inactive); in the assay on 786-0 renal it was 110% (inactive) and 116% (inactive); in the assay on COLO 205 colon it was 105% (inactive) and 111% (inactive).
With `OC(CC(c1ccccc1)c1cccc2ccccc12)(c1ccccc1)c1ccccc1` (stereo not given), the growth was 77.9% (inactive) and 79.1% (inactive) with NCI-H226 lung; 97.5% (inactive) and 105% (inactive) with NCI-H322M lung; 94.6% (inactive) and 97% (inactive) in the assay with HOP-62 NSCLC; 89.2% (inactive) and 91.4% (inactive) with NCI-H460 lung; 49.5% (inactive) and 58.4% (inactive) in the assay with HOP-92 NSCLC; 47.9% (inactive) and 62.7% (inactive) in the assay on NCI-H522 lung. Moreover, the growth in the assay on A549/ATCC NSCLC was 73.7% (inactive) and 79.1% (inactive); with 786-0 renal, 85.7% (inactive) and 79.7% (inactive).
Consider `CCN(CC)Cc1cc2[nH]c3c4ccc(Cl)cc4ncc3c2cc1OC`, for which the growth in the assay on NCI-H226 lung is 84.1% (inactive) and 93.4% (inactive); in the assay with NCI-H322M lung it was 93.2% (inactive) and 87.2% (inactive); in the assay on HOP-62 NSCLC it was 80.7% (inactive) and 87.9% (inactive); in the assay on NCI-H460 lung it was 0.598% (active) and 14% (inactive); with NCI-H522 lung, 244% (inactive) and 12.6% (inactive); in the assay on A549/ATCC NSCLC, 19.6% (inactive) and 44.1% (inactive). In the assay on 786-0 renal, the growth is 81% (inactive) and 86.3% (inactive).
For the compound `CS(=O)(=O)c1nsc(N)n1`, the growth in the assay with NCI-H226 lung is 99.2% (inactive); with NCI-H322M lung, 98.4% (inactive); in the assay on HOP-62 NSCLC, 89.5% (inactive); in the assay on NCI-H460 lung, 106% (inactive); in the assay on HOP-92 NSCLC it was 111% (inactive); with NCI-H522 lung, 91.1% (inactive). In addition, the growth in the assay on A549/ATCC NSCLC is 87.7% (inactive); in the assay on 786-0 renal it was 106% (inactive); with COLO 205 colon, 103% (inactive).
Regarding `Cc1ccc2cccc([N+](=O)[O-])c2n1`, the growth in the assay with NCI-H226 lung was 101% (inactive); in the assay on NCI-H322M lung it was 110% (inactive) and 90.5% (inactive); in the assay with HOP-62 NSCLC, 103% (inactive) and 95.1% (inactive); with NCI-H460 lung, 117% (inactive) and 107% (inactive); in the assay on HOP-92 NSCLC it was 123% (inactive) and 96.2% (inactive); in the assay with NCI-H522 lung, 90.2% (inactive) and 93.8% (inactive). Further, the growth in the assay with A549/ATCC NSCLC was 103% (inactive) and 104% (inactive); in the assay with 786-0 renal, 118% (inactive) and 98.3% (inactive); in the assay on COLO 205 colon it was 104% (inactive) and 106% (inactive).
`COc1ccccc1OCC(O)CO` (stereo not given): the growth in the assay with NCI-H226 lung is 102% (inactive) and 94.6% (inactive); in the assay on NCI-H322M lung, 75.7% (inactive) and 115% (inactive); in the assay with HOP-62 NSCLC it was 96.8% (inactive) and 121% (inactive); in the assay with NCI-H460 lung, 105% (inactive) and 113% (inactive); with HOP-92 NSCLC it was 90% (inactive); in the assay with NCI-H522 lung, 98.6% (inactive) and 106% (inactive). For the same compound, the growth is 96.6% (inactive) with A549/ATCC NSCLC; 97.6% (inactive) and 102% (inactive) with 786-0 renal; 116% (inactive) in the assay on COLO 205 colon.
As to `CC1OS(=O)OC1C` (stereo not given), the growth was 108% (inactive) and 94% (inactive) in the assay on NCI-H322M lung; 101% (inactive) and 105% (inactive) in the assay with HOP-62 NSCLC; 104% (inactive) and 102% (inactive) in the assay with NCI-H460 lung; 114% (inactive) and 96.3% (inactive) with HOP-92 NSCLC; 68.9% (inactive) and 94.9% (inactive) with NCI-H522 lung; 97.9% (inactive) and 104% (inactive) in the assay on A549/ATCC NSCLC. Also, the growth in the assay on 786-0 renal was 103% (inactive) and 105% (inactive); in the assay with COLO 205 colon, 112% (inactive) and 102% (inactive).
Take `O=C1c2ccccc2C(c2ccccc2)C1c1ccccc1` (stereo not given): the growth in the assay with NCI-H226 lung is 101% (inactive); in the assay with NCI-H322M lung it was 92.5% (inactive); with HOP-62 NSCLC, 98.6% (inactive); with NCI-H460 lung, 95.8% (inactive); in the assay with HOP-92 NSCLC it was 80.2% (inactive); in the assay on NCI-H522 lung, 86.2% (inactive). Further, the growth is 91.3% (inactive) in the assay with A549/ATCC NSCLC and 107% (inactive) in the assay on 786-0 renal.
On to `O=[N+]([O-])c1cccc(N=Cc2ccccc2)c1`, for which the growth was 99.9% (inactive) in the assay on NCI-H226 lung; 113% (inactive) in the assay with NCI-H322M lung; 105% (inactive) in the assay on HOP-62 NSCLC; 119% (inactive) with NCI-H460 lung; 95.7% (inactive) in the assay with HOP-92 NSCLC; 88.2% (inactive) in the assay on NCI-H522 lung. The growth in the assay with A549/ATCC NSCLC was 99.8% (inactive); in the assay on 786-0 renal it was 105% (inactive); in the assay with COLO 205 colon, 118% (inactive).
Regarding `NC1=NC(c2ccccc2)N=C(Nc2ccccc2)N1` (stereo not given), the growth was 91.5% (inactive) and 84.7% (inactive) in the assay on NCI-H322M lung; 78.1% (inactive) and 74.8% (inactive) with HOP-62 NSCLC; 103% (inactive) and 95% (inactive) with NCI-H460 lung; 81% (inactive) and 89.1% (inactive) in the assay on HOP-92 NSCLC; 83.8% (inactive) and 110% (inactive) with NCI-H522 lung; 94.1% (inactive) and 106% (inactive) with A549/ATCC NSCLC. In addition, the growth in the assay with 786-0 renal is 93.3% (inactive) and 101% (inactive); in the assay on COLO 205 colon it was 91.7% (inactive) and 63.4% (inactive).
On to `CC(=O)Nc1ccc(OC(C)=O)cc1`, for which the growth was 5.48% (active) and 98.2% (inactive) in the assay on NCI-H226 lung; 29.5% (inactive) and 112% (inactive) in the assay on NCI-H322M lung; 8.93% (active) and 111% (inactive) in the assay on HOP-62 NSCLC; 2.3% (active) and 98.6% (inactive) in the assay with NCI-H460 lung; -31.9% (active) and 105% (inactive) with NCI-H522 lung; 6.06% (active) and 102% (inactive) with A549/ATCC NSCLC. For the same compound, the growth is 11.4% (inactive) and 99.9% (inactive) in the assay on 786-0 renal; -81.3% (active) and 108% (inactive) in the assay on COLO 205 colon.
